Laboratory results published in PubChem BioAssay AID463173 (ICCB-Longwood Screening Facility, Harvard Medical School, 2010).
The campaign covered roughly 52,000 compounds. About 4,300 (8.3%) were called active. The entries come from a sample that favours actives as a whole. Values without a mark were called inactive. Cut-off read from the data, not from the text of the source: active = survival mostly below about 52% (no sharp cut-off); inactive = mostly above about 56%.

Each compound was assayed on DeltatarO mutant (assay: S. aureus survival, RN4220 and DeltatarO strains – OD600, teichoic acid synthesis inhibitors, primary screen (AID 463173)). Conditions: S. aureus RN4220 wild type/DeltatarO growth, OD600, 18 h, active compounds read low, screened at 18.75 µg/mL (by protocol).

Point of comparison: `CCn1cc(S(=O)(=O)c2cccc(C)c2)c(=O)c2cc(F)c(N3CCCC(C)C3)cc21` (stereo not drawn), survival 84%. Against it:
- CCOCCCNC(=O)c1cc2c(=O)[nH]c3ccccc3c2n1C — higher, 116%
- CCCCOc1ccc(S(=O)(=O)NCc2csc(-c3ccc(OC)cc3)n2)cc1 — higher, 88%
- CCOC(=O)c1c(S(=O)(=O)NCC(=O)Nc2ccc(C)c(N(C)C)c2)c(C)n(C)c1C — lower, 79%
- COc1ccc(N2CCN(C(=O)CCn3c(=O)c4cccn4c4cccnc43)CC2)cc1 — lower, 80%
- O=C(CCn1c(=O)c2cccn2c2cccnc21)N1CCN(c2ccccc2)CC1 — higher, 102%
- Cc1cccc(N2CCN(C(=O)CCn3c(=O)c4cccn4c4cccnc43)CC2)c1C — lower, 59%
- O=C(CCn1c(=O)c2cccn2c2cccnc21)N1CCN(c2ccc(F)cc2)CC1 — higher, 88%
- O=C(CCn1c(=O)c2cccn2c2cccnc21)N1CCN(c2ccc(Cl)cc2)CC1 — lower, 53%
- Cc1ccc(C)c(N2CCN(C(=O)CCn3c(=O)c4cccn4c4cccnc43)CC2)c1 — lower, 58%
- O=C(C1CCN(S(=O)(=O)c2cccs2)CC1)N1CCN(c2cccc(Cl)c2)CC1 — lower, 64%
- CCOC(=O)c1cc2c(ccn2C)n1Cc1ccc(OC(F)(F)F)cc1 — higher, 96%
- CCOC(=O)N1CCc2c(sc3c2c(=O)n(Cc2ccccc2)c(=O)n3Cc2cccc(C)c2)C1 — lower, 83%
- CC(C)NC(=O)CCSc1ccc(Cl)cc1 — higher, 93%
- COc1ccc(N(C)C(=O)CCn2cnc3onc(-c4ccc(F)cc4)c3c2=O)c(OC)c1 — higher, 92%
- CC(C)Cn1c(C2CC(=O)N(c3ccccc3Cl)C2)nc2ccccc21 (stereo not drawn) — higher, 101%
- Cc1nc2ccccc2c(=O)n1CC(C)C — lower, 64%
- CCCCNc1nc2c(-c3cccc(Br)c3)nnn2c2ccccc12 — higher, 101%
- CCCn1c(SCC(O)c2cccc(OC)c2)nc2ccccc21 (stereo not drawn) — the same, 84%
- CC(=O)NC(C)c1nc2ccccc2n1Cc1ccccc1Cl (stereo not drawn) — lower, 83%
- CC(C)Nc1nc2c(-c3cccc(Br)c3)nnn2c2ccccc12 — lower, 69%
- O=C(O)c1ccc(NC(=O)c2cc(S(=O)(=O)N3CCCCC3)c(Cl)cc2Cl)cc1 — higher, 165%
- CCOCCCN(Cc1ccco1)S(=O)(=O)c1cc2c(cc1C)NC(=O)CO2 — lower, 64%
- O=C(NCc1ccco1)c1ccccc1 — lower, 67%
- O=C(Nc1ccccc1)c1cc2sccc2n1Cc1ccccc1 — higher, 87%
- COc1ccc(C(=O)NCc2ccc3c(c2)CCN3C(=O)c2ccc(Cl)cc2)c(OC)c1 — higher, 94%
- COc1ccc(Cl)cc1NC(=O)C(C)n1nnc2sc3c(c2c1=O)CCCC3 (stereo not drawn) — lower, 78%
- Cc1cccc(NS(=O)(=O)c2ccc(Cl)c(C(=O)Nc3ccccc3C)c2)c1 — lower, 71%
- CC(C)CCOc1ccc(Oc2nc(N(C)C)nc(N(C)C)n2)nn1 — lower, 62%
- Cc1nn(C)c2c1c(C(F)(F)F)cc(=O)n2CC(=O)NCc1ccc(OC(C)C)cc1 — higher, 90%
- Cc1cccc(Nc2c(-c3cccs3)nc3nc(C)cc(C)n23)c1 — higher, 151%
- Cc1cc(C)n2c(Nc3ccccc3C)c(-c3cccs3)nc2n1 — the same, 84%
- Cc1ccc(C)c(NC(=O)Cn2c(=O)n(Cc3ccc4c(c3)OCO4)c(=O)c3ccc(C(=O)NC4CCCCC4)cc32)c1 — higher, 88%
- COc1cccc(C(=O)Nc2cccc(C(=O)OCc3cc(=O)n4c(C)csc4n3)c2)c1 — higher, 128%
- Cc1csc2nc(COC(=O)c3ccc(F)cc3)cc(=O)n12 — lower, 72%
- Cc1ccccc1C(=O)Nc1cccc(C(=O)OCc2cc(=O)n3c(C)csc3n2)c1 — higher, 87%
- Cc1csc2nc(COC(=O)c3cccc(NC(=O)COc4ccc(Cl)cc4)c3)cc(=O)n12 — higher, 94%
- CCOc1ccc(C(=O)Nc2ccc(C(=O)OCc3cc(=O)n4c(C)csc4n3)cc2)cc1 — higher, 88%
- Cc1ccc(OCC(=O)Nc2cccc(C(=O)OCc3cc(=O)n4c(C)csc4n3)c2)cc1 — higher, 89%
- Cc1ccc(NC(=O)CN(C)S(=O)(=O)c2ccc3c(c2)CCC(=O)N3)c(C)c1 — higher, 85%
- CCN(Cc1ccccc1)C(=O)c1nn(-c2ccc(OC)cc2)c(=O)c2c1c1ccccc1n2C — lower, 68%
- COc1ccccc1NC(=O)CN1C(=O)C(C)(C)c2ccccc21 — higher, 85%
- CCc1ccc2c(c1)NC(c1ccc(C)cc1)=NC(c1cccs1)=N2 — lower, 68%
- Cc1ccc[n+](Cc2cnc(C)nc2N)c1 — lower, 83%
- CCC(=O)N1CCc2cc(S(=O)(=O)NC(Cc3ccccc3)C(=O)Nc3ccccc3C)ccc21 (stereo not drawn) — higher, 118%
- COc1ccccc1-c1nnc(C2CCN(C(=O)c3ccc(C)cc3)CC2)o1 — higher, 91%
- CCN(CC)N=Nc1ccc(S(=O)(=O)N=C(C)O)cc1 — higher, 87%
- Nc1nnc(CSCc2ccccc2)s1 — higher, 109%
- Nc1nc(SCc2ccccc2)ns1 — lower, 53%
- Cc1ccc(Nc2c(C(C)C)c(C)c(C#N)c3nc4ccccc4n23)cc1 — lower, 62%
- CC(=O)Nc1ccc(Nc2c(CCC(C)C)c(C)c(C#N)c3nc4ccccc4n23)cc1 — higher, 136%
- CC1=C(C(=O)Nc2ccc(C)cc2Cl)C2(CCCCCC2)OC1=O — higher, 89%
- Cc1nc2cc(-c3ccccc3)nn2c(C)c1CCC(=O)NCCc1ccccc1 — lower, 54%
- COc1cc([N+](=O)[O-])ccc1NC(=O)N1CCN(c2cc(-c3noc(C)n3)ccc2C)CC1 — higher, 94%
- CCN1c2cc(C)ccc2-n2cccc2C12CCN(C(=O)Nc1cc(OC)c(OC)c(OC)c1)CC2 — higher, 93%
- COc1cc(NC(=O)N2CCC3(CC2)Nc2cc(F)ccc2-n2cccc23)cc(OC)c1OC — higher, 105%
- COc1cc(NC(=O)N2CCC3(CC2)Nc2ccccc2-n2cccc23)cc(OC)c1OC — higher, 101%
- Cc1cc(C(=O)Nc2cccc(OC(C)C)c2)c(C)o1 — higher, 105%
- COc1cccc(CNC(=O)c2nnc(Cc3ccc(Cl)cc3)o2)c1 — higher, 91%
- CCOc1ccc(CCNC(=O)CCn2c(=O)c3cccn3c3cccnc32)cc1 — higher, 89%
- CCS/C=C/C#CC1(O)CCCCC1 — higher, 90%
- Cc1ccccc1CNC(=O)c1ccc2nc(SCc3ccc(F)cc3)n(C)c2c1 — lower, 60%
- COc1ccc(Cl)cc1NC(=O)Cn1ncc2c3ccccc3n(Cc3ccccc3)c2c1=O — higher, 125%
- CCOC(=O)Cn1nnc(-c2ccccc2)n1 — higher, 95%
- CCOC(=O)c1[nH]c2c(c1Cc1ccccc1C)C(=O)CC(c1cc(OC)ccc1OC)C2 (stereo not drawn) — lower, 82%
- COc1ccc(N2CCN(C(=O)CCc3c(C)nc4cc(-c5ccc(Cl)cc5)nn4c3C)CC2)cc1 — higher, 116%
- O=C(O)/C=C/C(=O)Nc1nnc(-c2ccccc2F)s1 — higher, 97%
- Cc1ccn2c(Nc3ccc4c(c3)OCO4)c(-c3ccc(C)o3)nc2c1 — lower, 81%
- COc1ccc(Nc2c(-c3ccc(C)o3)nc3cc(C)ccn23)cc1 — lower, 75%
- Cc1ccc2nc(-c3ccco3)c(Nc3ccc4c(c3)OCCO4)n2c1 — lower, 67%
- Cc1ccc(Nc2c(-c3ccc(Br)o3)nc3ccccn23)cc1 — higher, 112%
- Brc1ccc(-c2nc3ccccn3c2Nc2ccc3c(c2)OCCO3)o1 — higher, 85%
- Cc1ccc(-c2nc3ccccn3c2Nc2ccc3c(c2)OCO3)cc1 — lower, 73%
- Cc1ccc2nc(-c3ccc(C)o3)c(Nc3ccc4c(c3)OCCO4)n2c1 — lower, 72%
- Cc1ccc(-c2nc3ccccn3c2Nc2ccc3c(c2)OCCO3)o1 — lower, 45%

With `Cc1ccc(Cl)cc1N1CCN(C(=O)CCn2c(=O)c3cccn3c3cccnc32)CC1` the survival was 39% (active).
With `O=C(CCn1c(=O)c2cccn2c2cccnc21)N1CCN(c2cccc(C(F)(F)F)c2)CC1` the survival was 39% (active).
`O=C(CCn1c(=O)c2cccn2c2cccnc21)N1CCN(c2cccc(Cl)c2)CC1` was tested, and the survival was 46% (active).
With `CCCn1c(-c2cccc(Br)c2)nc2ccccc21` the survival was -4% (active).
In the case of `CC(C)Cn1c(-c2ccccc2Cl)nc2ccccc21`, the survival is reported as -2% (active).
With `CC(C)Cn1c(-c2cccc(Br)c2)nc2ccccc21` the survival was 21% (active).
In the case of `Cc1ccc(Nc2c(-c3cccs3)nc3nc(C)cc(C)n23)cc1`, the survival is reported as 15% (active).
For `Cc1cccc(OCC(=O)Nc2cccc(C(=O)OCc3cc(=O)n4c(C)csc4n3)c2)c1`, the survival was -5% (active).
`Cc1csc2nc(COC(=O)c3cccc(NC(=O)c4cccc(Cl)c4)c3)cc(=O)n12` was tested, and the survival was 17% (active).
For `CCOc1cc(C(=O)OCc2cc(=O)n3c(C)csc3n2)cc(OCC)c1OCC`, the survival was -1% (active).
In the case of `Nc1nnc(SCc2ccccc2)s1`, the survival is reported as 49% (active).
For `CCc1c(C)c(C#N)c2nc3ccccc3n2c1Nc1cccc(C(F)(F)F)c1`, the survival was 39% (active).
In the case of `COc1cc([N+](=O)[O-])ccc1NC(=O)N1CCC2(CC1)Nc1ccccc1-n1cccc12`, the survival is reported as 37% (active).
For `COc1cc([N+](=O)[O-])ccc1NC(=O)N1CCC2(CC1)Nc1cc(F)ccc1-n1cccc12`, the survival was 46% (active).
In the case of `c1coc(-c2nc3ccccn3c2Nc2ccc3c(c2)OCCO3)c1`, the survival is reported as 53% (active).
For `Cc1ccc(-c2nc3ccccn3c2Nc2ccc3c(c2)OCO3)o1`, the survival was 34% (active).
With `Cc1ccc(-c2nc3ccccn3c2Nc2c(C)cccc2C)o1` the survival was -2% (active).
For `Cc1ccn2c(Nc3ccc4c(c3)OCCO4)c(-c3ccc(C)o3)nc2c1`, the survival was 58% (active).
